# Screening results: PubChem, National Center for Advancing Translational Sciences (NCATS)
# TDP1 inh = inhibitors of human tyrosyl-DNA phosphodiesterase TDP1 | Q9NUW8 | recombinant TDP1, AlphaScreen DNA substrate cleavage | Potency, µM (top dose mostly 130 µM), without a hit: at the top dose activity change, negative = inhibition, hits mostly inhibitors | hit rate 0.28% among 350,000; also: nearly all actives have a fitted effect of over 40% in size
#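 Recombinant E. coli-expressed Tdp1 (1 nM) preincubated with compound 15 min at RT, then 5'-biotin/3'-phosphotyrosine-FITC DNA substrate (15 nM) added for 5 min. AlphaScreen beads (10 ug/ml) added, 10 min RT; tyrosine-FITC cleavage read as signal loss.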
# TDP1 cell CPT = growth inhibition of DT40 Tdp1-/-;hTDP1 cells with camptothecin (screen for TDP1 inhibitors); chicken DT40 Tdp1-/-;hTDP1 cells + 20 nM CPT, ATP luminescence, 48 h; Potency, µM (series often up to 46.2 µM), for inactives: at the top dose activity change, negative = growth inhibition, most hits filed as inhibitors; hit rate 12% among 420,000; AID 686979; also: nearly all actives have a fitted effect of over 55% in size
#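 Chicken DT40 Tdp1-/- cells complemented with human TDP1, 400 cells/well, exposed to compounds plus 20 nM camptothecin for at least 48 h at 37 C; viability read as ATP content by CellTiter-Glo luminescence.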
# GCN5L2 inh = blocks human GCN5L2 histone acetyltransferase; Q92830; GCN5L2 HAT assay, ThioGlo1 CoA-SH fluorescence; Potency, µM (top dose mostly 58.9 µM), without a hit: at the top dose activity change, negative = inhibition, actives largely listed as inhibitors; hit rate 0.21% among 390,000; AID 504327
#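 GCN5L2 (20 nM) in 50mM HEPES pH 7.5, 0.1mM EDTA, 0.01% Tween-20 preincubated 15 min with compounds at room temperature. Reaction started with H3(1-25) 75uM, acetyl-CoA 70uM, ThioGlo1 50uM; CoA-thiol fluorescence (Ex340/Em540) read at 0 and 20 min.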
# VDR inhibitor = blocks the human vitamin D receptor. P11473. VDR-SRC2-3 peptide fluorescence polarization, 2 h. Potency, µM, for the others: max response, negative = inhibition, hits mostly inhibitors. hit rate 0.93% among 400,000. AID 504847
#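 After 23 nl compound addition and a short centrifugation, plates sat for 2 hours at ambient temperature; polarization of fluorescence then indicated loss of VDR binding to peptide SRC2-3.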
# DT40 TDP1 no CPT = qHTS for Inhibitors of human tyrosyl-DNA phosphodiesterase 1 (TDP1): qHTS in cells in absence of CPT; DT40 Tdp1-/- hTDP1 cells, no CPT, ATP luminescence, 48 h; Potency, µM (top dose mostly 46.2 µM), for inactives: at the top dose activity change, negative = growth inhibition, most hits filed as inhibitors; hit rate 15% among 420,000; AID 686978, 2013; also: nearly all actives have a fitted effect of over 55% in size
#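 Growth kinetics read by CellTiter-Glo luminescence after ≥48 hr at 37 °C. Cells: DT40 Tdp1-/- stably carrying human TDP1, 400 per well, compound exposure in the absence of CPT (DMSO vehicle).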
# PLK1 PBD inh = blocks phosphopeptide binding to human PLK1 polo-box domain | P53350 | hit rate 2.8% among 360,000 | Plk1 PBD binding of FITC phosphopeptide, fluorescence polarization | Potency, µM, for inactives: max response, negative = inhibition, actives largely listed as inhibitors; also: series mostly up to about 57 µM; nearly all actives have a fitted effect of over 65% in size
# Target sequence (P53350 whole entry, looked up, the tested form may be a part): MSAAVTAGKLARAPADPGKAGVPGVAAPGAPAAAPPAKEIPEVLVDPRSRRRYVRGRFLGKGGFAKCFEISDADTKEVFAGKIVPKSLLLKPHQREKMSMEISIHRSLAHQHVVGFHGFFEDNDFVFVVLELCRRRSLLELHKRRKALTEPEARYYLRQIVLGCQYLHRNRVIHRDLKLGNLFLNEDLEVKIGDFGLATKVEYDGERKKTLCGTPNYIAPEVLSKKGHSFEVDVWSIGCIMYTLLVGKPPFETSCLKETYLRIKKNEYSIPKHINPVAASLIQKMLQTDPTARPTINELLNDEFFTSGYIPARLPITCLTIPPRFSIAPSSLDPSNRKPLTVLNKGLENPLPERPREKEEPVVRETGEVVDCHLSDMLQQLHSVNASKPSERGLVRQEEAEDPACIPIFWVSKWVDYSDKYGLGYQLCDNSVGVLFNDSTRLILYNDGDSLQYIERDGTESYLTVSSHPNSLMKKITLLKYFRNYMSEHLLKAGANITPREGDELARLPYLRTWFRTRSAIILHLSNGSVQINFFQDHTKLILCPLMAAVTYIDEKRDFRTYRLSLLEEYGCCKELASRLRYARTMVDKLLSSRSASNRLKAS
# * = called active by the depositor; ? = inconclusive; · = not tested or not shown; ! = not active in a repeat; [ ] = dose if it differs, or a comment. The list is not random: actives were taken first. Their share in the collection is about 18%. Calls follow the shape of the dose curve; as a rule, active = well fitted curve in the direction sought with a large enough effect; inconclusive = small, poorly fitted or top-dose-only effect, or another doubt; inactive = no such curve, though single readings can be large; an effect the other way counts as inactive or inconclusive. % is scaled to controls: 0 for no effect and ±100 for the full control effect; potency is read from the fitted curve at half-maximal effect.
SMILES,TDP1 inh,TDP1 cell CPT,GCN5L2 inh,VDR inhibitor,DT40 TDP1 no CPT,PLK1 PBD inh
COc1ccc2c(c1)OCC(Cc1ccc(OC)c(OC(C)=O)c1)C2=O (stereo not given),-5%[56.1 µM],0.65µM*,-18%,-12%,0.65µM*,·
COc1ccc(C2=CC(=O)C[C@H](COCc3ccccc3)N(C(=O)OC(C)(C)C)O2)cc1,·,?,·,-24%,18µM*,-28%
Cc1cccc2cc(/C=N/NC(=O)c3ccccc3O)c(Cl)nc12,5%,18µM*,?,-10%,?,-21%
N#C/C(=C(/O)c1ccccc1F)c1nc2cc(C(F)(F)F)ccc2s1,2%,?,-4%,-2%,?,27µM*
COc1ccc(S(=O)(=O)c2c(Nc3c(C)cccc3C)sc(C(=O)c3ccc(F)cc3)c2N)cc1,8%,5.8µM*,-22%,4%,5.2µM*,·
COc1ccc(N2CC(NC(=O)C(=O)c3c[nH]c4ccccc34)CC2=O)cc1 (stereo not given),5%,-6%,-3%,16%,-27%,·
Cc1ccc(C)c(Cn2c3ccccc3c3cnn(CC(=O)NC(C)CCc4ccccc4)c(=O)c32)c1 (stereo not given),5%,3.3µM*,-2%,14%,3.3µM*,·
CC1(C(=O)N2CC3(CC(c4cccc(NC(=O)COc5ccc(Cl)cc5)c4)=NO3)C[C@@H]2C(N)=O)CC1 (stereo not given in full),6%,13µM*,0%,-5%,15µM*,-9%
C=C(C)C1CC=C(C)CC1 (stereo not given),4%,-11%,-24%,4%,-1%,·
COc1ccc(C(=O)Nc2ccc3oc(-c4ccc5ccccc5c4)nc3c2)cc1Br,2%[12.3 µM],18µM*,-3%,-10%,18µM*,·
CCOC(=O)c1c(C)oc2ccc(OC(=O)COc3c(F)c(F)c(F)c(F)c3F)cc12,-11%,-18%,-7%,0%,?,-4%
Cc1cccc(CN2CCN(C3CN(Cc4cn(Cc5cccc(C(F)(F)F)c5)nn4)S(=O)(=O)C3)CC2)c1 (stereo not given),·,?,·,·,21µM*,-12%
COC(=O)c1ccccc1NC(=S)N1CCN(c2ccc(OC)cc2)CC1,5%,-2%,-4%,-13%,?,-15%
O=C(CCSCc1ccccc1Cl)NCc1ccco1,1%,15%,-8%,-16%,1%,-8%
Cc1noc(C)c1COC(=O)c1ccc(S(=O)(=O)NCc2ccco2)cc1,4%,16µM*,-6%,-12%,?,-19%
O=C(Nc1ccc(NC(=O)c2ccc(Cl)cc2Cl)cc1)c1cccs1,-11%,-3%,-2%,-14%,-28%,-4%
Cc1ccc(-c2nn(-c3ccccc3)cc2/C=C/C(=O)OCC(=O)NC2CC2)o1,5%,21µM*,-3%,-17%,?,-11%
CCCCn1nnnc1C(c1ccccc1)N1CCN(C)CC1 (stereo not given),·,2%,·,·,-14%,4%
Cn1c(Cl)nc2c1c(=O)n(Cc1cccc(Br)c1)c(=O)n2C,4%,?,-4%,6%,?,-5%
COc1ccc(-c2nnc(SCC(=O)N(C)Cc3ccccc3)o2)cc1OC,11%,?,-14%,26%,?,·
CN(C(=O)c1ccc(Oc2ccc([N+](=O)[O-])cc2)cc1)C1CCCCC1,·,?,-6%,-20%,23µM*,1%
COc1ccc(CC(=O)Nc2cc(-c3nc4cccnc4s3)ccc2C)cc1,4%,?,-21%,-6%,?,·
CCOc1cc(NC(=S)NCC2CCCO2)c(OCC)cc1NC(=O)c1ccc(OC)cc1 (stereo not given),8%,-3%,2%,-20%,-9%,4%
Cc1ccc(S(=O)(=O)N(C)Cc2ccc(C(=O)N/N=C/c3ccc(OC(F)F)cc3OC(F)F)cc2)cc1,5%,?,-7%,-1%,23µM*,0%
O=C1N=C(O)CN1/N=C\c1ccc(-c2ccc([N+](=O)[O-])cc2)o1,?,?,?,-19%,?,·
SMILES,TDP1 inh,TDP1 cell CPT,GCN5L2 inh,VDR inhibitor,DT40 TDP1 no CPT,PLK1 PBD inh
O=C(N/N=C/C=C/c1ccccc1)c1ccncc1,3%,?,-4%,-18%,21µM*,?
COc1cccc(Nc2nc(C(N)C3CCCCC3)cs2)n1 (stereo not given),·,?,·,·,23µM*,-5%
Cc1cc(-c2ccc(S(=O)(=O)Nc3ccccc3F)s2)on1,0%,-18%,12%,-1%,?,·
C=CCNC(=O)c1onc(CSc2cccc(C)c2)c1C(=O)O,-2%,-10%,-5%,-10%,-8%,-10%
Oc1ccc(Nc2nc(-c3ccccc3F)nc3ccccc23)cc1,·,-17%,0%,16%,-21%,-2%
COc1ccc(S(=O)(=O)N2CCc3cc4c(cc3C2C)OCCCO4)cc1 (stereo not given),5%,16µM*,-22%,-27%,?,-10%
Cn1c(=O)n(CCO)c(=O)c2c1nc(Br)n2Cc1ccccc1,·,-23%,3%,7%,?,-5%
CN1CCN2c3ncccc3Cc3ccccc3[C@@H]2C1,·,0%,0%,-2%,-3%,2%
CC1=C(C(=O)OC2CCCC2)C(c2coc3ccccc3c2=O)C2=C(CCCC2=O)N1 (stereo not given),3%,-19%,-3%,-18%,0.41µM*,3%
CCOC(=O)[C@]12CCC=C1N(Cc1cccc3ccccc13)C(=O)[C@H](CC(=O)N1CCSCC1)C2,·,?,·,·,18µM*,-1%
Cc1cccc(CSc2nc3ccccc3c(=O)n2C)c1,·,?,-10%,-7%,18µM*,5%
Fc1c(F)c(F)c(N=Cc2ccc3ncccc3c2)c(F)c1F,-5%,-2%,-1%,-4%,-1%,-2%
COc1cccc(-c2cnc3c(NC=O)cc(-c4ccc(N(C)C)cc4)cn23)c1,·,15µM*,·,·,8.2µM*,-14%
CCOc1ccc(-n2nc(CO)c(C(=O)NCc3ccccn3)n2)cc1,5%,?,0%,-3%,?,·
